Whole data set: some 33,000 sequences, median “E-score (-0.5 to 0.5)” near -8e-05, cut for the highest 2% near 0.23. For the sample, the highest values were picked, then their nearest neighbours and some sequences at random.
Each sequence was assayed against T1, Nrg2 (UniProt P38082) (assay: PBM E-score (8-mer binding enrichment) (E-score (-0.5 to 0.5)); higher = stronger / more preferred TF binding). Conditions: protein concentration: 100 nM; construct: GST-full length.
T1 sequence: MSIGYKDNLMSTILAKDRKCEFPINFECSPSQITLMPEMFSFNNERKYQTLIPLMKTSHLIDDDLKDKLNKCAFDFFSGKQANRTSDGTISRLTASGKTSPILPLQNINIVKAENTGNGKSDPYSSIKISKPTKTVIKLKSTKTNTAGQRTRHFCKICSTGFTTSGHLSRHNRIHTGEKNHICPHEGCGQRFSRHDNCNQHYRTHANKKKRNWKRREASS
Outline: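 Detection of bound protein used fluorescent anti-GST, with scans normalised by masliner. The proteins were GST-tagged yeast transcription factors applied at about 100-200 nM to universal all-10-mer Agilent arrays made double-stranded by primer extension. Each ungapped eight-base word, pooled with its reverse complement, was scored with an E-score from the Universal PBM Analysis Suite.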

Sequence | PBM E-score
ATGTCCTC | 0.0325
ATATGGAT | 0.247
AGCCTACG | 0.0365
CAAAACCA | 0.249
CCTCTCCA | -0.343
AATTCGCT | 0.318
GACCTCGA | 0.126
CCTCGAGC | 0.267
ACCCCTAT | 0.256
AGCCCTAG | -0.16
GCTCAGCA | -0.133
AAATGCGG | 0.0989
AAAGTTCG | 0.127
GGGCATAA | 0.109
ATTGTGCG | -0.0707
ACAGTGGT | 0.0526
AACAAACA | 0.22
AACCTATG | -0.101
CACTGAGG | -0.124
CTAGTACA | 0.0576
CGCGCTAA | 0.259
TATGAGCA | -0.127
CCTCTTGA | 0.0273
CACATACA | -0.0126
GCTGAAAA | 0.114

Sequence | PBM E-score
CACTACTG | 0.077
AGGGGTAC | 0.142
CAGACCAA | 0.0347
AGGGGTCA | 0.128
CAAATATG | -0.0116
CTACTGAA | 0.029
AATGAACC | 0.00986
CTGTATTA | 0.147
AAACCTCC | -0.115
GCGGCCAA | -0.133
CGTCGCGA | 0.143
ACTCTAAA | 0.101
CTCCTGTA | -0.111
TCCAATAA | 0.0718
AGTCTTTC | -0.0294
GTAGAGTA | -0.0442
CGCATATA | 0.0344
AATGCAAG | 0.0402
CAATATTA | 0.154
GCGCAGAA | 0.248
AACTCGGA | 0.13
ATTTAGTC | 0.0158
ACGACTAT | 0.0778
CTCGGAGA | 0.0113
GGATAGCA | 0.0845

Sequence | PBM E-score
TAATCGAA | 0.176
CAATTCGC | 0.277
ATTGATTC | 0.244
ATTGCAGC | 0.0702
AATGGAAG | 0.0112
CGCAGAAA | 0.0592
TGTCCGAA | 0.143
CAGTATTA | 0.244
TCGCCGAA | -0.124
ACTCCCGG | -0.0764
AGTCAGTC | -0.127
CTTTCGCA | -0.0222
CGATATAA | 0.244
GATACACC | 0.0324
ACCCCTCA | 0.0629
TATATTAA | 0.234
GGCGACCA | -0.146
ATTGCAAT | 0.243
AAATATAC | 0.0852
GAACACTA | 0.0307
CACCTATA | -0.032
CGAGTTCC | 0.0649
GGTCTACA | -0.0592
ATAAATAT | 0.245
CGCTTGAA | 0.263

Sequence | PBM E-score
ACAAAAAC | 0.0302
CGCTACAG | -0.103
GGTCTAGA | -0.109
AACACTAT | 0.252
GAGGGCCC | 0.151
GGGGCCCA | 0.117
CTCGCGAG | 0.257
CAAGGGAA | 0.0785
TAAATGGA | -0.0213
GAAAGGCA | -0.0231
GCACCCTA | 0.105
GTATATTA | 0.107
GCTGGAAC | -0.144
AGATTCCG | 0.101
ATTCGGGG | 0.243
GCCTGAGA | -0.0991
GAACTCGA | 0.0868
AACTCGGC | 0.245
GCCGGAAA | 0.104
CTCGCGAA | -0.00662
GAGTAATA | 0.232
CTCCCTTA | -0.202
ATGCCTGA | -0.126
TAAGGACA | -0.0222
ACAGACAG | 0.255

Sequence | PBM E-score
AGAAAGTC | 0.037
AGTAAGGA | -0.00565
ATTCGTTG | 0.239
ATTAGTAC | 0.14
CCCATGAC | -0.0865
ATTAAAAT | 0.174
CCGGAACA | -0.0209
ATCCCTGG | 0.302
AACGCGAG | 0.092
AGGACTAA | -0.0768
CAAACCAC | -0.00637
CTATCGAC | -0.166
CCTATATA | 0.0688
CGCGGGGC | 0.0564
TATATGGA | 0.0065
GGAATTAA | 0.153
ACGGTCCC | -0.00846
AATAGTTA | 0.0707
AAGGGTCT | 0.273
CACCTCGA | 0.256
GAGCGCGC | 0.263
CGGCGCCG | 0.25
AGCTAGCC | -0.0348
CTAGGCAC | -0.162
ATTCGTCG | -0.00164

Sequence | PBM E-score
ATTATGCC | 0.115
ACAAGAGA | 0.24
AAATTGGT | 0.268
AACGCGCT | 0.123
GTATGGTA | 0.158
GCAGCTGA | 0.0488
CATACTAA | 0.114
ACGGCGCG | 0.214
CGAGACCG | -0.0751
CGCTCGGC | 0.0597
AGTAATAT | 0.137
CAGACCTG | -0.119
ATACCCTA | 0.119
TCGAACGA | 0.0281
ACTGGCCT | -0.0393
CCTCGAAG | 0.0341
CCTTTAGA | -0.136
CGAGCTAC | 0.124
ACCTTAGG | -0.191
GCCCCAGC | 0.0519
GGCTGTTA | -0.00387
AAACTAGG | -0.0197
CGGAACCG | -0.162
GATGCGGC | -0.094
ATCCCTGA | 0.256

Sequence | PBM E-score
GTCAGGGA | 0.18
CAATTATG | 0.0379
CTTCATAC | 0.112
ATACAGGC | -0.0144
AATTCTAG | -0.027
GTTGATGA | 0.0639
GCGAAACA | 0.0688
AACAATCG | -0.0412
AAAGATAG | -0.188
CCTGATAG | -0.153
ACAGCTGC | -0.0727
GATTATAA | 0.207
CGCCGGAC | 0.0155
AATACTAG | 0.241
TGCAGAAA | 0.104
ATATCAAG | 0.285
CCGCGCGG | 0.368
AACCCTTA | 0.235
AGGGTACA | 0.181
ATACGCAA | 0.232
ATCGCGCA | -0.004
AGGGACAC | 0.204
CCGCGGTA | 0.119
GTAACTAC | 0.0907
CCGGACAA | 0.058

Sequence | PBM E-score
GCAGCATA | 0.0385
CTGCCACA | -0.117
AATCGGCG | 0.0404
TAGTTTCA | 0.258
ATTGGTCA | 0.0477
CAGAGACG | 0.0459
CAACCGCG | 0.271
CACCGCGC | -0.0311
GATTCGAC | 0.141
AAGGTCCG | -0.0532
ACGATCGA | 0.0838
GGACCCCA | 0.236
CAACCGCA | 0.0352
AACCCGAA | 0.0237
GAGGGCAC | -0.111
GGTCAGGA | 0.244
CATCTTAC | -0.00815
ATCATTTA | 0.0968
AAGCGCTC | 0.0396
CGCCTAGC | -0.315
AGAGCGCT | 0.0785
ATCGCGAA | 0.268
CTCGATAA | 0.041
AACGGTCT | -0.127
ATTCCCAA | 0.0933

Sequence | PBM E-score
CGGAACAA | 0.122
AAAGTCTA | -0.0546
GGATAACC | -0.141
ATCTGCGC | 0.0656
ACAGTTTC | 0.259
AAAGATAC | 0.232
CTGTAACC | 0.108
TCGCGCGA | 0.138
CCTTGCAG | -0.0165
CTTAGGAA | -0.0218
TATAAAAA | 0.164
AGCGTTAC | -0.146
CTTATGGC | -0.0261
AATCATAC | 0.116
ACCCGCGG | 0.275
ATCAACCG | 0.0105
GGTAACGA | -0.00769
ATGCATCG | 0.0353
CTTTCACC | -0.0112
CACATAAG | 0.0356
AATTGAGA | 0.0993
ACTCAGGA | -0.067
ACCAACAG | -0.00807
ACTCAAGC | -0.148
GAACAGAA | 0.0366

Sequence | PBM E-score
AACGAAAG | -0.0319
ACTTGGCC | -0.0839
AAAACCAT | 0.137
ATCCAGGG | 0.349
CATTAGTA | 0.112
AAATCCAT | 0.266
ATAGTAGG | 0.0354
AAATTTCC | 0.113
CTGGACCC | 0.275
ATACCCTG | 0.295
AGTCTGAG | -0.319
TGTTGTAA | 0.102
ACGTGGCT | -0.0848
CCCAGACG | -0.0304
AAATATAA | 0.161
CGAGCTCA | 0.108
CCTCGAGG | 0.242
CAGGCGCC | 0.0447
AGTATAAT | 0.257
CGCGCTTA | 0.254
GGTCGCGA | 0.242
CTTCGCGA | 0.0778
GATGAAAA | 0.0467
CGAAGCGC | -0.0339
CACCCTGA | 0.201

Sequence | PBM E-score
CGCGAAAG | 0.122
AGTTTGGG | 0.0374
CGCCGCTC | 0.0612
ATTACCAA | 0.0553
GTTGTTAA | 0.241
ATTATTAA | 0.238
TACCCCTA | 0.173
AACCGCGA | 0.256
TAACACTA | 0.248
ATGAGCTA | 0.069
AAATTGCA | 0.232
AAGCGGAA | -0.0181
CTTAACAC | 0.0347
CTTGCAAG | 0.181
CTCAACCC | 0.00526
CGTTGCAA | 0.0314
ACCCTTGC | 0.268
GCGCGCGA | 0.251
ATATATAA | 0.24
GTGGAATA | -0.013
CCCCGCGG | 0.0578
AAAATCTT | -0.0461
ATAATATA | 0.268
ATTAGTCG | 0.143
GACGGATC | -0.153

Sequence | PBM E-score
GCCGAAAC | -0.0148
ATAGTAGA | 0.102
ATATCATA | 0.174
CTCGGTCA | -0.0604
AAGCGCTT | 0.303
ATTGTTTG | 0.18
GTCCCTCA | 0.0343
CGGAGATA | 0.0572
TATACTGA | 0.261
CAAACGAA | -0.0374
AGTTTCGA | 0.0135
CGTTTTTC | -0.117
CTCAGGGC | 0.157
AATAAAGT | 0.252
GTTGATAA | 0.232
CATCCACA | 0.0702
AACTATCG | 0.0118
TCTCGCAA | -0.0499
CCCGCGGG | 0.278
CTGGTGGC | 0.00474
ATCCGTAA | -0.136
CCTCGCGA | 0.179
AAGGATTC | -0.124
ACCAACTC | -0.0268
GATTCGCA | 0.121

Sequence | PBM E-score
CCTTAGAA | -0.0241
GCGCACAA | 0.195
AATGACGG | 0.125
TATCAACA | 0.0479
AAGAATCC | 0.0617
AGAGCGAG | -0.0653
CTAGGGTC | 0.188
GGCGAGAA | 0.16
AACCGCCG | -0.0452
GACTAGGA | -0.0424
ACCACACG | -0.034
ATCTCAAG | 0.238
CGCGCGGA | 0.227
CCCTGTAC | 0.208
GTAACCCA | 0.229
TAGCAACA | 0.135
CATTAATA | 0.155
CCACCACG | 0.00854
AGCGAAAC | 0.102
AGGCCGCC | -0.0684
CCGGGTCC | -0.171
GCGAATTA | 0.279
ACAGGGTG | 0.0367
ATCGCGCC | 0.201
AGACATTC | -0.0988

Sequence | PBM E-score
ACAGGGCA | 0.195
AAAAGTAG | 0.0358
TCGATACA | 0.243
CGGTGGCC | 0.0203
CCTCTAGC | -0.0815
AGCAAAGG | 0.0268
CCTCGAGA | 0.156
GCTACCCA | -0.152
ATCGCATG | 0.188
ACCTCCCG | -0.177
CACAGGCA | 0.0159
CTTAACTA | 0.0617
GAATGATA | 0.247
ACCAATAT | 0.213
AAGTATTA | 0.129
CGAGGGCC | -0.0174
AGTATTTA | 0.0065
ACAGTTCG | 0.103
AGAATCAA | 0.103
CCTCCAAA | -0.0762
